Test results: PubChem BioAssay (NCI)
This is part of a sample that, as a whole, favours compounds with a hit. Of some 79,000 tested, about 15% had one in any assay. Activity calls are given as the source filed them. Cut-off read from the data, not from the text of the source: active = growth inhibition above about 70%; inactive = the rest.

Tests used:
[1] = NCI Yeast Anticancer Drug Screen. Data for the rad52 strain (AID 147);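 note: 0% = growth of vehicle-treated control cultures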; settings: S. cerevisiae rad52 mutant growth inhibition, hits give high values
In short: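 Yeast strain carrying a DNA damage repair alteration was exposed to test compounds. Growth inhibition was measured relative to vehicle-treated controls.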

[2] = NCI Yeast Anticancer Drug Screen. Data for the wt1 strain (AID 149);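 note: 0% = growth of vehicle-treated wt1 cultures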; settings: S. cerevisiae wt1 strain (SPY 50644) growth inhibition, hits give high values
In short: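 The wt1 strain was treated with compounds, and growth was compared with vehicle-treated cultures to give inhibition.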

[3] = NCI Yeast Anticancer Drug Screen. Data for the rad50EPP+ strain (AID 151);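 note: 0% = growth of vehicle-treated control cultures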; settings: S. cerevisiae rad50 mutant strain, hits give high values
In short: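 Yeast strain carrying rad50 alteration (rad50EPP+) exposed to compounds; growth inhibition measured relative to vehicle-treated controls.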

[4] = NCI Yeast Anticancer Drug Screen. Data for the rad50 strain (AID 155);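 note: 0% = growth of vehicle-only cultures of the same strain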; settings: S. cerevisiae rad50 strain growth inhibition, hits give high values
In short: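 Cells are treated with compound, grown, and their growth is then scored against vehicle-only cultures of the same repair-deficient yeast strain.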

[5] = NCI Yeast Anticancer Drug Screen. Data for the mec2-1 strain (AID 157); settings: S. cerevisiae mec2-1 strain, hits give high values
In short: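 mec2-1 yeast strain, carrying an alteration in DNA damage repair or cell cycle control, was exposed to compounds; growth inhibition was measured relative to vehicle-treated controls.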

[6] = NCI Yeast Anticancer Drug Screen. Data for the rad14 strain (AID 159);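 note: 0% = growth of vehicle-treated control cultures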; settings: S. cerevisiae rad14 strain growth inhibition, hits give high values
In short: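 Readout: yeast growth inhibition, referenced to vehicle-only cultures. Strain bears a defined alteration in DNA damage repair.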

[7] = NCI Yeast Anticancer Drug Screen. Data for the sgs1 mgt1 strain (AID 161);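 note: 0% = growth of cultures given vehicle only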; settings: S. cerevisiae sgs1 mgt1 strain, hits give high values
In short: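 Yeast cells carrying a defined DNA-repair defect were exposed to test compounds. Growth inhibition was measured relative to vehicle-treated controls.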

[8] = NCI Yeast Anticancer Drug Screen. Data for the CLN2oe strain (AID 163);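 note: 0% = growth of vehicle-only control cultures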; settings: S. cerevisiae CLN2oe strain, hits give high values
In short: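 Yeast cells carrying a defined cell-cycle control alteration were exposed to test compounds. Growth inhibition was scored against vehicle-treated control cultures.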

[9] = NCI Yeast Anticancer Drug Screen. Data for the cln2 rad14 strain (AID 165);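 note: 0% = growth equal to vehicle treated cultures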; settings: S. cerevisiae cln2 rad14 strain, hits give high values
In short: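 Yeast carrying cln2 and rad14 alterations (cell cycle control and DNA damage repair) were exposed to compounds. Growth inhibition was measured against vehicle-treated controls.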

[10] = NCI Yeast Anticancer Drug Screen. Data for the bub3 strain (AID 167); settings: S. cerevisiae bub3 mutant strain, hits give high values
In short: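 Part of a panel of yeast mutants defective in DNA damage repair or cell cycle regulation. Each strain is grown with compound, and inhibition is calculated relative to solvent-treated cultures.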

[11] = NCI Yeast Anticancer Drug Screen. Data for the wt2 strain (AID 169);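 note: 0% = growth of vehicle-treated yeast cultures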; settings: S. cerevisiae wt2 strain growth inhibition, hits give high values
In short: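 Yeast cells were exposed to test compounds, and growth inhibition was measured relative to vehicle-treated controls.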

[12] = NCI Yeast Anticancer Drug Screen. Data for the mlh1 strain (AID 171);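 note: 0% = growth of vehicle-treated control cultures of the same strain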; settings: S. cerevisiae mlh1 strain growth inhibition, hits give high values
In short: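 Yeast carrying a defined genetic alteration in DNA damage repair or cell cycle control were exposed to test compounds. Growth inhibition was measured relative to vehicle-treated controls.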

[13] = NCI Yeast Anticancer Drug Screen. Data for the sgs1 strain (AID 173);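 note: 0% = growth of vehicle-only control cultures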; settings: S. cerevisiae sgs1 mutant, hits give high values
In short: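 Yeast mutant strains carrying defined defects in DNA damage repair or cell cycle control were exposed to test compounds. Growth inhibition was scored against vehicle-treated controls.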

[14] = NCI Yeast Anticancer Drug Screen. Data for the mlh1 rad18 strain (AID 175); settings: S. cerevisiae mlh1 rad18 strain growth inhibition, hits give high values
In short: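 Growth inhibition of the yeast strain was measured after compound exposure and expressed relative to vehicle-treated controls. The strain carries defined defects in DNA damage repair.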

[15] = NCI Yeast Anticancer Drug Screen. Data for the rad18 strain (AID 177); settings: S. cerevisiae rad18 mutant growth inhibition, hits give high values
In short: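 Yeast carrying a defined DNA damage repair alteration were exposed to compounds. Growth inhibition was expressed relative to vehicle-treated controls.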

[16] = NCI Yeast Anticancer Drug Screen. Data for the mgt1 strain (AID 153); settings: S. cerevisiae mgt1 mutant growth inhibition, hits give high values
In short: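 Yeast mgt1 strain (DNA repair/cell-cycle alteration panel) exposed to compounds; growth inhibition measured relative to vehicle-treated controls.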

[17] = at 5.0 µM (retest, dose inferred, filed as 0.5)
[18] = at 50.0 µM (retest, dose inferred, filed as 5.0)

Measured: growth inhibition

Cc1cc(N=Nc2ccc(S(=O)(=O)[O-])cc2)cc(C(=O)[O-])c1[O-].NC1CCCCC1N.[Na+].[Pt+4]
active: [1]; at 11.0 µM 99% | [1]; at 33.0 µM 98% | [1]; at 100.0 µM 98% | [2]; at 11.0 µM 98% | [2]; at 33.0 µM 98% | [2]; at 100.0 µM 98% | [3]; at 3.7 µM 95% | [3]; at 11.0 µM 99% | [3]; at 33.0 µM 99% | [3]; at 100.0 µM 98% | [4]; at 3.7 µM 84% | [4]; at 11.0 µM 98% | [4]; at 33.0 µM 98% | [4]; [18] 98% | [4]; at 50.0 µM 87.7% | [4]; at 100.0 µM 98% | [5]; at 3.7 µM 77% | [5]; at 11.0 µM 99% | [5]; at 33.0 µM 99% | [5]; [18] 99% | [5]; at 50.0 µM 91.2% | [5]; at 100.0 µM 98% | [6]; at 11.0 µM 98% | [6]; at 33.0 µM 98% | [6]; at 100.0 µM 98% | [7]; [18] 99% | [7]; at 50.0 µM 92% | [8]; at 11.0 µM 95% | [8]; at 33.0 µM 99% | [8]; at 100.0 µM 98% | [9]; [18] 97% | [9]; at 50.0 µM 92% | [10]; at 11.0 µM 99% | [10]; at 33.0 µM 98% | [10]; [18] 98% | [10]; at 50.0 µM 90.2% | [10]; at 100.0 µM 98% | [11]; at 3.7 µM 93% | [11]; at 11.0 µM 98% | [11]; at 33.0 µM 98% | [11]; at 100.0 µM 97% | [12]; at 11.0 µM 99% | [12]; at 33.0 µM 99% | [12]; at 100.0 µM 98% | [13]; at 11.0 µM 99% | [13]; at 33.0 µM 99% | [13]; at 100.0 µM 99% | [14]; [18] 98% | [14]; at 50.0 µM 85.8% | [15]; at 11.0 µM 97% | [15]; at 33.0 µM 98% | [15]; at 100.0 µM 98%
inactive: [1]; at 1.2 µM 6% | [1]; at 3.7 µM 33% | [2]; at 1.2 µM 3% | [2]; at 3.7 µM 44% | [3]; at 1.2 µM 25% | [4]; at 1.2 µM -23% | [4]; [17] 20% | [5]; at 1.2 µM 9% | [5]; [17] 32% | [6]; at 1.2 µM -4% | [6]; at 3.7 µM 52% | [7]; [17] 68% | [8]; at 1.2 µM 5% | [8]; at 3.7 µM 21% | [9]; [17] 49% | [10]; at 1.2 µM -21% | [10]; at 3.7 µM 40% | [10]; [17] 50% | [11]; at 1.2 µM -2% | [12]; at 1.2 µM 7% | [12]; at 3.7 µM 66% | [13]; at 1.2 µM 21% | [13]; at 3.7 µM 63% | [14]; [17] 33% | [15]; at 1.2 µM -26% | [15]; at 3.7 µM 42%

N#CSc1ccc(S(N)(=O)=O)cc1
active: [4]; [18] 97% | [4]; at 100.0 µM 73% | [5]; [18] 95% | [7]; [18] 85% | [9]; [18] 82% | [10]; [18] 86% | [10]; at 50.0 µM 75.8% | [10]; at 100.0 µM 79% | [14]; [18] 98%
inactive: [1]; at 1.2 µM -51% | [1]; at 3.7 µM -48% | [1]; at 11.0 µM -51% | [1]; at 33.0 µM -1% | [1]; at 100.0 µM 64% | [2]; at 1.2 µM -43% | [2]; at 3.7 µM -50% | [2]; at 11.0 µM -31% | [2]; at 33.0 µM -9% | [2]; at 100.0 µM 53% | [3]; at 1.2 µM -67% | [3]; at 3.7 µM -50% | [3]; at 11.0 µM -91% | [3]; at 33.0 µM -86% | [3]; at 100.0 µM -14% | [16]; at 1.2 µM -81% | [16]; at 3.7 µM -91% | [16]; at 11.0 µM -44% | [16]; at 33.0 µM -62% | [16]; at 100.0 µM 46% | [4]; at 1.2 µM -55% | [4]; at 3.7 µM -39% | [4]; [17] 51% | [4]; at 11.0 µM -36% | [4]; at 33.0 µM 17% | [4]; at 50.0 µM 56.9% | [5]; at 1.2 µM -84% | [5]; at 3.7 µM -60% | [5]; [17] 51% | [5]; at 11.0 µM -37% | [5]; at 33.0 µM -2% | [5]; at 50.0 µM 47.6% | [5]; at 100.0 µM 63% | [7]; [17] 0% | [7]; at 50.0 µM 62.1% | [8]; at 1.2 µM -27% | [8]; at 3.7 µM -13% | [8]; at 11.0 µM 2% | [8]; at 33.0 µM 29% | [8]; at 100.0 µM 66% | [9]; [17] 64% | [9]; at 50.0 µM 41.4% | [10]; at 1.2 µM -23% | [10]; at 3.7 µM -37% | [10]; [17] 5% | [10]; at 11.0 µM -17% | [10]; at 33.0 µM 37% | [11]; at 1.2 µM -48% | [11]; at 3.7 µM -45% | [11]; at 11.0 µM -32% | [11]; at 33.0 µM -25% | [11]; at 100.0 µM 50% | [12]; at 1.2 µM -65% | [12]; at 3.7 µM -44% | [12]; at 11.0 µM -33% | [12]; at 33.0 µM 8% | [12]; at 100.0 µM 64% | [13]; at 1.2 µM -68% | [13]; at 3.7 µM -67% | [13]; at 11.0 µM -21% | [13]; at 33.0 µM 9% | [13]; at 100.0 µM 65% | [14]; [17] 40% | [14]; at 50.0 µM 59.1%

O=C1C=CC(=O)c2c(O)c(Nc3ccc(OC(F)(F)F)cc3)c(Cl)c(O)c21
active: [1]; at 100.0 µM 81% | [2]; at 100.0 µM 94% | [3]; at 33.0 µM 70% | [3]; at 100.0 µM 93% | [4]; at 100.0 µM 89% | [5]; at 33.0 µM 78% | [5]; [18] 79%
inactive: [1]; at 1.2 µM 9% | [1]; at 3.7 µM 12% | [1]; at 11.0 µM 17% | [1]; at 33.0 µM 32% | [2]; at 1.2 µM 23% | [2]; at 3.7 µM 22% | [2]; at 11.0 µM 26% | [2]; at 33.0 µM 50% | [3]; at 1.2 µM 2% | [3]; at 3.7 µM 8% | [3]; at 11.0 µM 21% | [4]; at 1.2 µM -16% | [4]; at 3.7 µM -15% | [4]; [17] 4% | [4]; at 11.0 µM 4% | [4]; at 33.0 µM 67% | [4]; [18] 46% | [4]; at 50.0 µM 42% | [5]; at 1.2 µM -7% | [5]; at 3.7 µM -3% | [5]; [17] 9% | [5]; at 11.0 µM 8% | [5]; at 50.0 µM 46.8%
